Assay outcomes from PubChem BioAssay.
Rows were chosen to be rich in hits. Some 8.3% of all compounds tested hit in one or more screens of this group.
RORg inh = qHTS for inhibitors of ROR gamma transcriptional activity; Drosophila S2 Gal4-RORgamma UAS-luciferase reporter, 20 h; Potency, µM (titrated, usually from 53.6 µM), inactives show at the top dose activity change, negative = inhibition, most hits filed as inhibitors; 310,000 compounds, 5.4% hits; note: potency is the fitted concentration of half-maximal effect; % is set by controls: 0 for no effect and ±100 for the full control effect; nearly all actives have a fitted effect of over 60% in size
Target sequence (P51450 whole entry, looked up, the tested form may be a part): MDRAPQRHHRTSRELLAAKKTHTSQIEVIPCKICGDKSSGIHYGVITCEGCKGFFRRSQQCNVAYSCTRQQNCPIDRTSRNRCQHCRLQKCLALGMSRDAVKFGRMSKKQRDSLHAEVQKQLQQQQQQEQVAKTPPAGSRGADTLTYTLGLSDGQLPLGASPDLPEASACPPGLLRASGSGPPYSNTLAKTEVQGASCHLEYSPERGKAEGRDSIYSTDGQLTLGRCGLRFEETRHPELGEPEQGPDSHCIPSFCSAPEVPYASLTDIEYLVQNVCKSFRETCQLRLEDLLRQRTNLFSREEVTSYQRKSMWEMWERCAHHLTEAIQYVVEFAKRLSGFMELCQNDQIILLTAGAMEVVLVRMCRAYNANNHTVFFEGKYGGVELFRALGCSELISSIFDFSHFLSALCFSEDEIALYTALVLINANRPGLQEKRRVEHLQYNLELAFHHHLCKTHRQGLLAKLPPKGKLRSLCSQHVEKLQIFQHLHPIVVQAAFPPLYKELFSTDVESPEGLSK
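Schneider cells (Drosophila), stable Gal4 DBD–ROR gamma + UAS-luc; 1 hr cmpd preincubation; Cu2+ induction 700 uM final; 20 hr ambient; luminescence.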
SW480 rerep = A quantitative high throughput screen for small molecules that induce DNA re-replication in SW480 colon adenocarcinoma cells | Potency, µM (top dose mostly 46.1 µM), without a hit: at the top dose re-replication activation, usual class: activators | 340,000 compounds, 1.8% hits | AID 624297, 2012 | SW480 DNA re-replication, Hoechst DNA content imaging, 48 h; note: potency is the fitted concentration of half-maximal effect; % of control where 0% means no effect; nearly all actives have a fitted effect of over 55% in size
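Hoechst fluorescence of nuclei (405 nm excitation, 500-530 nm emission) measured by plate-scanning imager after 48 hr compound exposure at 37 C; re-replication scored as increased number of nuclei with elevated intensity.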
Giardia killer = Small Molecules that selectively kill Giardia lamblia: qHTS | 340,000 compounds, 0.15% hits | activity change, % at 7.66 µM, hits read low | AID 540267, 2011 | Giardia lamblia trophozoite viability; in the data active = activity change below about -80%; inconclusive = between about -30% and that limit;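 note: parasites exposed to compound for two days anaerobically before the ATP read; % is set by controls: 0 for no effect and ±100 for the full control effect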
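Media and compound were dispensed first, then trophozoites at 100 cells/well; plates sat 48 hrs at 37 deg C without oxygen before ATP luminescence reagent was added and read after 15-30 min at room temperature.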
BCR signal inh = qHTS Assay to Find Inhibitors of Chronic Active B-Cell Receptor Signaling; ABC-DLBCL IkBa-CBG/CBR reporter, luminescence ratio, 4 h; 340,000 compounds, 0.05% hits; AID 493014, 2011; Potency, µM (doses to about 46.1 µM), for the others: at the highest dose activity change, negative = inhibition, most hits filed as inhibitors; active = well fitted inhibition curve with a large enough effect in the signal ratio, with a control signal flat, not every such curve was filed as active; inconclusive = small, poorly fitted or top-dose-only effect, or effect the other way, or a change in a side signal; the % refers to the signal ratio;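 note: potency is the fitted concentration of half-maximal effect; plate controls were basal doxycycline-induced cells for no effect and cells given 10 µM MG132 for full effect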
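Doxycycline induced both beetle luciferases in TMD8 lymphoma cells; IKK-driven degradation limits the IkappaBalpha-fused green signal, while red luminescence normalises for cell number and nonspecific effects. Compounds tested up to 46 uM, 4 hrs.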
Gal4-VP16 FLuc = VP16 counterscreen qHTS for inhibitors of ROR gamma transcriptional activity | Potency, µM (series often up to 53.6 µM), inactives show at the highest dose activity, negative = inhibition, most hits filed as inhibitors | 310,000 compounds, 3.5% hits | Drosophila S2 Gal4-VP16 UAS-luciferase, luminescence, 20 h | AID 2546, 2010;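 note: Gal4-VP16 expression switched on by copper sulfate through the metallothionein promoter; potency is the fitted concentration of half-maximal effect; % is set by controls: 0 for no effect and ±100 for the full control effect; nearly all actives have a fitted effect of over 50% in size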
MCF10A rereplic = A quantitative high throughput screen for small molecules that induce DNA re-replication in MCF 10a normal breast cells; MCF 10A DNA re-replication, Hoechst nuclear intensity, 48 h; Potency, µM (series often up to 46.1 µM), without a hit: top-dose activity, positive = re-replication, hits mostly activators; 350,000 compounds, 2.9% hits; AID 624296, 2012; note: potency is the fitted concentration of half-maximal effect; % of control where 0% means no effect; nearly all actives have a fitted effect of over 50% in size
The depositor's hits bear a star; ? = inconclusive; · = not tested or not shown; [ ] = dose if it differs, or a comment. Unless noted, calls come from the whole dose curve; as a rule, active = well fitted curve in the direction sought with a large enough effect; inconclusive = small, poorly fitted or top-dose-only effect, or another doubt; inactive = no such curve, though single readings can be large; an effect the other way counts as inactive or inconclusive.

SMILES	RORg inh	SW480 rerep	Giardia killer	BCR signal inh	Gal4-VP16 FLuc	MCF10A rereplic
CN(Cc1ccccc1)C(=O)c1[nH]cnc1C(=O)NCC(=O)OCc1ccccc1	11µM*	-3%	-16	0%	-30%	0%
COc1ccc(N(C(=O)CNC(=O)c2ccco2)C(C(=O)NCC2CCCO2)c2ccc(OC)c(OC)c2)cc1 (configuration not stated)	-2%	-6%	-7	0%	1%	-1%
CCOC(=O)C(=CNc1ccc(NC2=NCC(C)(C)S2)cc1)C(=O)OCC	-61%	?	46	?	10%	?
CSC1=C(C#N)C(c2sccc2C)CC(=O)N1 (configuration not stated)	11%	-5%	-14	-2%	6%	-20%
Fc1ccc(C2NC(=S)NC3=C2N2CCC3CC2)cc1 (configuration not stated)	-28%	2%	-6	1%	-26%	13µM*
CCNCc1cc(Cl)c(OCc2ccccc2)c(OCC)c1	-26%	1%	-11	?	-10%	-10%
S=C1NCCNC(=S)NCCOCCN1	1%	-9%	-19	6%	-1%	-11%
O=C1[C@@H]2C[C@@H]3C[C@H]1C[C@@](O)(C3)C2	0%	2%	·	·	0%	4%
O=C(NCCc1ccccc1)c1cc(Sc2cccc(Cl)c2)nc2ccccc12	·	·	·	11%	·	·
CCOCCCn1c(=NC(=O)c2cccs2)c(C#N)cc2c(=O)n3ccccc3nc21	-5%	12µM*	3	?	-7%	?
NC(=O)c1sc2nc3c(c(-c4cccs4)c2c1N)CCCCC3	-10%	?	-11	1%	6%	13µM*
C=C(C)COc1ccc(-c2ncncc2-c2ccc(Cl)cc2)c(O)c1	?	-4%	-1	3%	?	15µM*
COc1ccc(C(=O)Nn2c(SCC(=O)NCC3CCCO3)nc3ccccc3c2=O)cc1 (configuration not stated)	7.1µM*	-4%	-13	?	?	13%
Cc1nc(Cc2nnc(SC(C)C(=O)N3c4ccccc4NC(=O)C3(C)C)o2)cs1 (configuration not stated)	·	2%	10	?	·	0%
COc1ccc(Oc2ccc(/C=N/NC(=O)c3cccnc3)cc2[N+](=O)[O-])cc1	?	?	8	?	16%	6%
O=[N+]([O-])c1ccc(CSc2nnc(Cc3ccccc3)n2-c2ccc(F)cc2)cc1	?	·	29	?	10µM*	1%
c1ccc2c(c1)ccc1ccccc12	0%	-4%	5	1%	5%	-1%
CC/C=C1/N=C2C(=O)N(C)C(=O)N=C2N(C)N1	·	·	-88*	·	·	·
Cc1csc(SCC(=O)NC2CCCC2)n1	·	1%	-23	?	·	28%
N#Cc1ccccc1NC(=O)CSc1nccn1CCc1ccccc1	42%	-6%	9	?	13%	3%
CCOc1ccc(NC(=O)CC(C)O)cc1 (configuration not stated)	0%[10 µM]	0%	·	·	0%	0%
O=C(NCc1ccccc1)c1ccc2ccccc2n1	28%	-61%	-12	0%	21%	-4%
C/C(=N/Nc1ccc(F)cc1)c1ccc(Cl)s1	16%	2%	-10	8%	14%	-1%
S=C(c1cn(CCOc2ccccc2)c2ccccc12)N1CCCC1	7.1µM*	-6%	7	?	-2%[0.365 µM]	26%
Cc1noc(C)c1-c1ccc2ncnc(NC3CCCc4ccccc43)c2c1 (configuration not stated)	28µM*	·	·	·	-4%	·
SMILES	RORg inh	SW480 rerep	Giardia killer	BCR signal inh	Gal4-VP16 FLuc	MCF10A rereplic
CCc1cc2c(C)cc(=O)oc2cc1OC(=O)C1CCCN1C(=O)OC(C)(C)C (configuration not stated)	19%	18µM*	0	1%	-24%	11%
CC(C)C[C@@H](CC(=O)N[C@@H](CCC(=O)O)CC(=O)O)NC(=O)[C@@H]1CNCC[C@H]1NC(=O)C[C@H](CCCN)NC(=O)C[C@H](Cc1ccccc1)NC(=O)[C@@H]1CNCC[C@H]1N	-12%	·	·	·	3%	·
Cc1ccc(C(=O)NCCn2cc(SCC(=O)Nc3nnc(C)s3)c3ccccc32)cc1	14µM*	2%	-17	?	1%	12%
Nc1c(N(CCC2=CCCCC2)C(=O)COc2ccc(F)cc2)c(=O)[nH]c(=O)n1Cc1ccccc1	·	-9%	-24	8%	·	16µM*
COc1cc2c3nnc(-c4ccc(F)cc4)c-3cn(Cc3ccccc3F)c2cc1OC	6.3µM*	?	-6	?	5µM*	9.2µM*
Oc1ccc(CNc2ccccc2)c2cccnc12	16µM*	?	-21	?	0.79µM*	?
CCN(C(=O)COC(=O)c1ccc(O)cc1)c1cccc2ccccc12	·	-5%	-11	-5%	·	0%
Cc1nn(Cc2ccccc2)c(C)c1NC(=O)c1cc(-c2ccc3c(c2)OCO3)on1	39%	0%	-16	0%	-4%	9.2µM*
Fc1ccc(NC(=S)N2CCCC2)cc1Cl	?	-5%	14	?	-10%	1%
Cc1ccccc1CN1C(=O)c2ccccc2S1(=O)=O	-1%	-7%	-18	-9%	5%	23µM*
O=c1[nH]c2ccccc2c2ccccc12	8%	?	2	0%	8%	-2%
CC(C)(C)c1cc(C(=S)N2CCCC2)cc(C(C)(C)C)c1O	6.3µM*	19%	4	-4%	5µM*	7%
CCOC(=O)c1c(C)[nH]c(C(=O)N/N=C/c2ccc(Br)cc2)c1C	?	0.73µM*	-1	?	?	?
